Values joined by “and” are separate entries in the source; they are usually repeats but may differ in a detail not shown here. Identical values can stand only once. Out of some 5,500 compounds screened, about 2,000 (36%) were called active. Not shown: some 18% with an inconclusive outcome. Rule as the data show it: active = normalized growth mostly below about 0.91 (no sharp cut-off); inconclusive = no clear call, values can overlap the other calls; inactive = mostly above about 0.92. Some of the results follow.
Test: chemical genetic growth profiling, strain panel (AID 1159580);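 also: tested at 20 µM; growth read once vehicle control cultures reached saturation at 30 °C; 1 = growth at the plate median or of vehicle wells; lower values mean less growth of the strain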
Conditions: S. cerevisiae deletion strains, growth OD

Measured: normalized growth

OCC(O)C(O)C(O)C(O)C(O)CO (configuration not stated)
inactive: locus YAL021C, strain ccr4, stronger effect = lower value 0.995 | locus YAL026C, strain drs2, stronger effect = lower value 0.991 | locus YAL030W, strain snc1, stronger effect = lower value 0.99 | locus YBL061C, strain skt5, stronger effect = lower value 0.989 | locus YBR009C, strain hhf1, stronger effect = lower value 1 | locus YBR021W, strain FUR4, stronger effect = lower value 1.02 | locus YBR023C, strain chs3, stronger effect = lower value 0.995 | locus YBR171W, strain sec66, stronger effect = lower value 0.991 | locus YBR229C, strain ROT2, stronger effect = lower value 0.96 | locus YBR231C, strain swc5, stronger effect = lower value 0.991 | locus YBR279W, strain paf1, stronger effect = lower value 0.991 | locus YCL011C, strain gbp2, stronger effect = lower value 0.999 | locus YCL016C, strain dcc1, stronger effect = lower value 0.989 | locus YCL029C, strain bik1, stronger effect = lower value 0.974 | locus YCL061C, strain MRC1, stronger effect = lower value 0.99 | locus YCL069W, strain vba3, stronger effect = lower value 1 | locus YCR088W, strain abp1, stronger effect = lower value 0.989 | locus YDL005C, strain med2, stronger effect = lower value 1 | locus YDL035C, strain GPR1, stronger effect = lower value 1.01 | locus YDL040C, strain nat1, stronger effect = lower value 0.982 | locus YDL074C, strain BRE1, stronger effect = lower value 1.05 | locus YDL101C, strain DUN1, stronger effect = lower value 1.01 | locus YDL185W, strain tfp1, stronger effect = lower value 0.954 | locus YDL192W, strain arf1, stronger effect = lower value 1 | locus YDR001C, strain nth1, stronger effect = lower value 0.99 | locus YDR069C, strain doa4, stronger effect = lower value 0.995 | locus YDR101C, strain arx1, stronger effect = lower value 0.974 | locus YDR137W, strain rgp1, stronger effect = lower value 1.02 | locus YDR159W, strain sac3, stronger effect = lower value 0.98 | locus YDR162C, strain NBP2, stronger effect = lower value 1 | locus YDR195W, strain ref2 0.965 | locus YDR297W, strain sur2, stronger effect = lower value 0.997 | locus YDR318W, strain mcm21, stronger effect = lower value 0.956 | locus YDR334W, strain swr1, stronger effect = lower value 0.987 | locus YDR335W, strain msn5, stronger effect = lower value 0.993 | locus YDR388W, stronger effect = lower value 0.985 | locus YDR392W, strain spt3, stronger effect = lower value 0.99 | locus YDR502C, strain sam2, stronger effect = lower value 1.01 | locus YEL003W, strain gim4, stronger effect = lower value 0.994 | locus YEL037C, strain rad23, stronger effect = lower value 0.992 | locus YEL061C, strain CIN8 (second series), stronger effect = lower value 0.979 | locus YEL061C, strain CIN8, stronger effect = lower value 0.993 | locus YER015W, strain faa2, stronger effect = lower value 0.994 | locus YER016W, strain bim1, stronger effect = lower value 0.983 | locus YER110C, stronger effect = lower value 0.97 | locus YER111C, strain swi4, stronger effect = lower value 0.989 | locus YER155C, strain BEM2 (second series), stronger effect = lower value 0.989 | locus YER155C, strain BEM2, stronger effect = lower value 1 | locus YER167W, strain BCK2, stronger effect = lower value 0.997 | locus YFR010W, strain ubp6, stronger effect = lower value 0.99 | locus YGL078C, strain dbp3, stronger effect = lower value 1.01 | locus YGL086W, strain mad1, stronger effect = lower value 1.01 | locus YGL167C, strain pmr1, stronger effect = lower value 0.996 | locus YGL173C, strain kem1, stronger effect = lower value 1 | locus YGL227W, strain vid30, stronger effect = lower value 0.992 | locus YGL240W, strain doc1, stronger effect = lower value 1 | locus YGL248W, strain PDE1, stronger effect = lower value 1.02 | locus YGL253W, strain hxk2, stronger effect = lower value 0.989 | locus YGR135W, strain pre9, stronger effect = lower value 1.05 | locus YGR252W, strain gcn5, stronger effect = lower value 1.1 | locus YHR013C, strain ard1, stronger effect = lower value 0.981 | locus YHR027C, strain rpn1, stronger effect = lower value 1 | locus YHR030C, strain SLT2, stronger effect = lower value 0.998 and 0.954 | locus YHR079C, strain IRE1 (second series), stronger effect = lower value 0.992 | locus YHR079C, strain IRE1, stronger effect = lower value 0.973 | locus YHR094C, strain hxt1, stronger effect = lower value 0.965 | locus YHR129C, strain ARP1, stronger effect = lower value 1.02 | locus YHR142W, strain chs7, stronger effect = lower value 0.995 | locus YHR200W, strain rpn10, stronger effect = lower value 0.991 | locus YIL066C, strain RNR3, stronger effect = lower value 0.995 | locus YIL073C, strain SPO22, stronger effect = lower value 1.07 | locus YIL125W, strain kgd1, stronger effect = lower value 0.967 | locus YIR030C, strain dcg1, stronger effect = lower value 1.01 | locus YJL092W, strain hpr5, stronger effect = lower value 0.993 | locus YJL095W, strain BCK1 (second series), stronger effect = lower value 0.993 | locus YJL095W, strain BCK1, stronger effect = lower value 1.09 and 0.974 | locus YJL115W, strain asf1, stronger effect = lower value 0.982 | locus YJL129C, strain trk1, stronger effect = lower value 1 | locus YJL134W, strain LCB3, stronger effect = lower value 0.985 | locus YJL154C, strain vps35, stronger effect = lower value 0.991 | locus YJL164C, strain tpk1, stronger effect = lower value 0.994 | locus YJL166W, strain qcr8, stronger effect = lower value 0.996 | locus YJL168C, strain set2, stronger effect = lower value 0.984 | locus YJL187C, strain SWE1 (second series), stronger effect = lower value 1.01 | locus YJL187C, strain SWE1, stronger effect = lower value 1 | locus YJR043C, strain POL32, stronger effect = lower value 1.02 | locus YJR066W, strain TOR1, stronger effect = lower value 0.927

From PubChem BioAssay AID1159580 (chemical genetic matrix, 2015)
